Screening results (PubChem BioAssay)
CBX7 inh = CBX7 chromodomain binding inhibitors, primary screen, biochemical, AlphaScreen | Chromobox protein homolog 7 (Homo sapiens), O95931 | AlphaScreen His6-CBX7 / biotin-H3K27me3 peptide binding; stronger effect = lower value | normalised signal (fraction of DMSO) (test concentration not listed) | 66,000 tested, 1.1% active; in the data active = normalised signal below about 0.5
Target sequence (O95931 whole entry, looked up): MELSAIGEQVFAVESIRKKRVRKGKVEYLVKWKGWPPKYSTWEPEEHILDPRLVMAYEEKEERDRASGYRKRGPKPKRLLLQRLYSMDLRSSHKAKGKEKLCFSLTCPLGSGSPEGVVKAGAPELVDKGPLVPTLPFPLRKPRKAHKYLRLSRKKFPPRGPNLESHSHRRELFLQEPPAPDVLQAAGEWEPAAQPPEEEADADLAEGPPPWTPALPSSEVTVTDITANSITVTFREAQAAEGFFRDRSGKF
The depositor's hits bear a star. This is one part of a sample in which hits are shown more often than they occur.

SMILES	CBX7 inh
CCOc1cc([N+](=O)[O-])cc2c1C(=O)Nc1ccccc1O2	0.88
Fc1ccccc1-c1nc(NC2CCCCCC2)c2ccccc2n1	1
O=C(NCc1ccccc1)C1=CCN(S(=O)(=O)c2ccc(Br)cc2)CC1	1.1
CCOC(=O)c1cnc2c(C)cc(C)cc2c1Nc1ccc(N(C)C)cc1	0.33*
CC1CCN(c2nc3nonc3nc2Nc2ccc3c(c2)OCO3)CC1	0.94
CCCCCCc1cc(-c2[nH]ncc2-c2ccc(Br)cc2)c(O)cc1OC	0.58
Cc1ccc(-n2ncc(C(=O)Nc3ccccc3)c2C2CCNCC2)cc1C	0.96
O=C(CC1(O)C(=O)N(Cc2ccc(Cl)cc2)c2ccccc21)c1ccncc1 (stereo not given)	0.71
COc1ccc(C2C(=O)N(CCc3ccccc3)CC(=O)N2Cc2ccc(Cl)cc2)cc1 (stereo not given)	1
CCC1CCCCN1CCCNC(=O)c1ccc2c(c1)N(Cc1ccccc1)CCS2 (stereo not given)	0.76
Cc1cc(O)cc(O)c1-c1n[nH]c(C)c1Oc1ccccc1	0.9
CCOc1ccccc1NC(=O)c1c(NCc2ccc(OC)c(OC)c2OC)sc2c1CCCCC2	0.86
CCC(C)NC(=O)C1c2ccccc2C(=O)N1Cc1ccc(OC)cc1 (stereo not given)	1.1
COc1ccc(CN2CCN(C3CCN(Cc4ccccc4)CC3)CC2)cc1	1
Cc1ccc(S(=O)(=O)N2CCN(c3nc(NC(C)c4ccccc4)c4ccccc4n3)CC2)cc1 (stereo not given)	0.8
Clc1ccc2nc(-c3ccccn3)c(Nc3ccc4c(c3)OCO4)n2c1	0.58
Cn1c(=O)c(-c2ccc3ccccc3n2)cc2ccccc21	1.2
COc1ccc(C2NCCc3c2[nH]c2ccccc32)cc1CSc1nc2ccccc2[nH]1 (stereo not given)	0.89
COc1cccc(OCCOc2ccc(-c3nc4sc5c(c4c(=O)[nH]3)CCCC5)cc2)c1	1.2
CCOC(=O)c1cnc2c(C)cc(Cl)cc2c1Nc1cccc(C(=O)O)c1	0.76
CC(=O)Nc1ccccc1-c1nc2ccc(C(=O)N3CCC(Cc4ccccc4)CC3)cc2[nH]c1=O	1
Cc1cccc(C)c1N(C)S(=O)(=O)c1ccc2[nH]cc(C(=O)NCc3ccccn3)c(=O)c2c1	1
COc1cc(-c2nc(-c3ccccc3)c(-c3cccs3)[nH]2)cc(OC)c1O	0.48*
COc1ccc(Cl)cc1S(=O)(=O)NCCc1c(C)[nH]c2ccc(F)cc12	0.92
O=C(Nc1cccc(-c2nc3ccc(NC(=O)c4cccnc4)cc3o2)c1)c1cccnc1	1.1
SMILES	CBX7 inh
O=C(Nc1cccc(C(F)(F)F)c1)c1nn(-c2ccc(Cl)cc2)c(=O)c2ccccc12	0.94
Cc1ccc(-c2csc(NC(=O)c3ccc(S(=O)(=O)N(C)c4ccccc4)cc3)n2)c(C)c1	0.86
CCCC(=O)NC(c1ccc(C(C)C)cc1)c1cc(Cl)c2cccnc2c1O (stereo not given)	0.82
CCOC(=O)c1cnc2ccc(C)cc2c1Nc1ccc(N(C)C)cc1	0.38*
COc1ccc(NC(=O)Cn2c(-c3ccccc3Cl)nc3sc(C)c(C)c3c2=O)cc1Cl	0.96
CCCCN(CCCC)S(=O)(=O)c1ccc(C(=O)Nc2ccccc2-c2nc3ccccc3[nH]2)cc1	1
O=C(Nc1ccccc1F)C1(S(=O)(=O)c2ccc(Cl)cc2)CC1	1.1
CCOC(=O)c1cnc2ccc(C)cc2c1Nc1ccc(C)cc1	1.1
Cc1cc(NC(=O)c2c(-c3ccccc3Cl)noc2C)ccc1Br	1.1
CCCn1cnc2cc(NCc3ccc(OCC)cc3)ccc21	0.45*
Cc1ccc(NC(=O)[C@H](Cc2ccccc2)N2Cc3ccccc3C2=O)cc1F	0.68
Cc1ccc(NCc2nc3ccccc3n2Cc2ccccc2)cc1	0.85
CC(C)CCNC(=O)c1ccc2nc(-c3ccco3)c(-c3ccco3)nc2c1	0.66
Cc1ccc(Nc2c(-c3ccccn3)nc3ccc(C)cn23)cc1	0.084*
Cc1ccn2c(Nc3ccc4c(c3)OCCO4)c(-c3cccs3)nc2c1	0.8
CC1CC(C)CN(S(=O)(=O)c2ccc3c(c2)N(CC(=O)N2CCC(C(N)=O)CC2)C(=O)CO3)C1 (stereo not given)	1
CCCn1cnc2cc(NCc3ccccn3)ccc21	0.35*
CCOC(=O)c1cnc2c(C(F)(F)F)cccc2c1Nc1ccc(N(C)C)cc1	0.16*
Cc1cccc(-c2nc(Nc3cccc(C(=O)O)c3)c3ccccc3n2)c1	0.95
CCc1ccccc1NC(=O)c1cc2c(-c3cccc(OC)c3)nn(C)c2s1	1
Nc1c2c(nc3ccccc13)N(c1ccc(Cl)c(Cl)c1)CC2	1
CCCCn1cnc2cc(NCc3ccc(Cl)cc3)ccc21	0.22*
Fc1ccc(Cc2nnc(-c3ccc(Cl)cc3)o2)cc1	1.1
COc1ccc(OC)c2[nH]c(=O)c(CCNC(=O)CC(C)(C)C)cc12	1
CCc1ccccc1NC(=O)CSc1nnc(COc2ccc(C)cc2)o1	1
CCOc1ccc(NC(=O)C2CCCN(S(=O)(=O)c3cccs3)C2)cc1 (stereo not given)	1
